The nature of test [1]: NCI Yeast Anticancer Drug Screen. Data for the rad50 strain (AID 155).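 Note: 0% = growth of vehicle-only cultures of the same strain.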 The note with it: S. cerevisiae rad50 strain growth inhibition; at 50.0 µM; active compounds read high. An outline of the steps: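 Cells are treated with compound, grown, and their growth is then scored against vehicle-only cultures of the same repair-deficient yeast strain.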
Test [2] can be described thus: NCI Yeast Anticancer Drug Screen. Data for the mec2-1 strain (AID 157). The note with it: S. cerevisiae mec2-1 strain, at 50.0 µM, active compounds read high. In a few lines: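 Cells of the genetically defined mec2-1 yeast strain are incubated with test compound. Inhibition of growth is calculated against vehicle-treated controls.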
Test [3] is described as follows: NCI Yeast Anticancer Drug Screen. Data for the sgs1 mgt1 strain (AID 161).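 Note: 0% = growth of cultures given vehicle only.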 The note with it: S. cerevisiae sgs1 mgt1 strain, at 50.0 µM, active compounds read high. In a few lines:
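Test agents were incubated with a DNA-repair-mutant yeast strain. Growth was then read and compared against vehicle-treated controls.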

Test [4] is described as follows: NCI Yeast Anticancer Drug Screen. Data for the cln2 rad14 strain (AID 165).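 Note: 0% = growth equal to vehicle treated cultures.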 The note with it: S. cerevisiae cln2 rad14 strain, at 50.0 µM, active compounds read high. An outline of the steps: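 The screen exposed genetically defined yeast (cln2 rad14) to test compounds and scored growth inhibition relative to vehicle-treated controls.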
A short description of test [5]: NCI Yeast Anticancer Drug Screen. Data for the bub3 strain (AID 167). The note with it: S. cerevisiae bub3 mutant strain, at 50.0 µM, active compounds read high. An outline of the steps: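 Part of a panel of yeast mutants defective in DNA damage repair or cell cycle regulation. Each strain is grown with compound, and inhibition is calculated relative to solvent-treated cultures.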

Test [6] is described as follows: NCI Yeast Anticancer Drug Screen. Data for the mlh1 rad18 strain (AID 175). To be noted: S. cerevisiae mlh1 rad18 strain growth inhibition; at 50.0 µM; active compounds read high. In a few lines:
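Compound-treated yeast growth, normalised to vehicle controls. Strain bears defined DNA repair mutations.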

The panel holds about 79,000 compounds, 15% with a hit somewhere; the sample as a whole holds those more often. Values without a mark were called inactive. The source made the active and inactive calls. Cut-off read from the data, not from the text of the source: active = growth inhibition above about 70%; inactive = the rest.

`Cc1ccc(S(=O)(=O)N(C)C(C(=O)O)c2ccccc2)cc1` (stereo not given): the growth inhibition in test [1] was 22.4%; in test [2] it was -1.35%; in test [3], 7.15%; in test [4], -20.6%; in test [5], -7.8%; in test [6], 3%.

As to `O=c1c2cc3ccccc3cc2c(=O)n2n1CC(O)C(Br)C2` (stereo not given), the growth inhibition in test [1] is 64.7%; in test [2] it was 20.9%; in test [3], 36.5%; in test [4] it was -28.6%; in test [5] it was -3.2%; in test [6], 17.7%.

`S=C(Sc1nc2ccccc2s1)Sc1nc2ccccc2s1`: the growth inhibition in test [1] is 72% (active); in test [2], 91.1% (active); in test [3], 95% (active); in test [4] it was 85.5% (active); in test [5], 97.5% (active); in test [6], 90.7% (active).

On to `OC1c2ccccc2-c2c(Cl)cc(Cl)cc21` (stereo not given), for which the growth inhibition in test [1] is 0.25%; in test [2] it was 6.1%; in test [3], 11.2%; in test [4], -45.9%; in test [5], 3.95%; in test [6], 1.95%.

`NC(=O)c1ccc2c(ccc3ccccc32)c1`: the growth inhibition was 48.5% in test [1]; 4.75% in test [2]; 5.05% in test [3]; -36% in test [4]; -1.8% in test [5]; -2.75% in test [6].

As to `Cc1ccc(S(=O)CC(Cl)c2ccccc2)cc1` (stereo not given), the growth inhibition in test [1] was -26.6%; in test [2] it was 4.2%; in test [3], 13.2%; in test [4], 56%; in test [5], 14.3%; in test [6], 21.1%.

Consider `CCOc1ccc(Cc2ccccc2)cc1`, for which the growth inhibition in test [1] is -8.95%; in test [2], -23.9%; in test [3] it was -7%; in test [4], 1.5%; in test [5], -8.25%; in test [6], -5.35%.

In the case of `Cn1cnc2c(Cl)ncnc21`, the growth inhibition in test [1] was 12.9%; in test [2], 34.5%; in test [3] it was -20.9%; in test [4], -18.4%; in test [5], -0.55%; in test [6], 5.65%.

As for `c1ccc(-c2cc(-c3ccccc3)n(-c3ccccc3)c2-c2ccccc2)cc1`, the growth inhibition in test [1] is 8.45%; in test [2] it was 5.85%; in test [3], 0.45%; in test [4], -5.35%; in test [5], 24.4%; in test [6], -3.35%.

With `Cc1nc(N)[nH]c(=O)c1CCO`, the growth inhibition in test [1] was -1.3%; in test [2], -23%; in test [3], -36.6%; in test [4], 3.3%; in test [5], -15.1%; in test [6], -3.8%.

For the molecule `CCOc1ccccc1NC(=O)C(=O)C(/C(=N/N)C(=O)OC)c1nc2ccc([N+](=O)[O-])cc2[nH]c1=O` (stereo not given), the growth inhibition in test [1] was 16.9%; in test [2], -10%; in test [3] it was 5.7%; in test [4] it was 15.4%; in test [5] it was -1.35%; in test [6], 9.25%.

With `CC(=O)OC(c1ccccc1)C1(c2ccccc2)OCCO1` (stereo not given), the growth inhibition in test [1] was -9.2%; in test [2], 7.5%; in test [3] it was 5.75%; in test [4], -33%; in test [5], 1.4%; in test [6], 17.1%.

For `S=C1CC(c2ccc(Cl)cc2)Sc2ccccc2N1` (stereo not given), the growth inhibition in test [1] was -24.9%; in test [2] it was -5.6%; in test [3], -9.4%; in test [4] it was -0.95%; in test [5] it was -6.85%; in test [6], -31.4%.

As to `CN(C)c1ccc(S(=O)c2ccc(N(C)C)cc2)cc1`, the growth inhibition in test [1] was -30.4%; in test [2], -27.9%; in test [3] it was -44.9%; in test [4], -4.75%; in test [5] it was -48.4%; in test [6], -35%.

As for `N#CCC(=O)c1ccccc1C(=O)O`, the growth inhibition in test [1] is -4.45%; in test [2], -38.8%; in test [3], 4.7%; in test [4], 4.65%; in test [5], -6.2%; in test [6], 17.6%.

In the case of `O=C(O)C12CC3(C(=O)O)CC(C(=O)O)(CC(C(=O)O)(C1)C3=O)C2=O`, the growth inhibition in test [1] was -11.3%; in test [2], 13.4%; in test [3] it was -24.4%; in test [4], -4.15%; in test [5] it was -28.1%; in test [6], 17.3%.

With `CC(=O)Oc1cc(I)cc(C(=O)O)c1`, the growth inhibition in test [1] is -10%; in test [2], 9.85%; in test [3] it was -1.05%; in test [4], -9.15%; in test [5], 3.3%; in test [6], -10.4%.

On to `COc1ccc([N+](=O)[O-])cc1NS(=O)(=O)c1ccc(NC(C)=O)cc1`, for which the growth inhibition in test [1] was 1.6%; in test [2], 18.7%; in test [3], -5.55%; in test [4] it was -1.25%; in test [5], 23.8%; in test [6], -19%.

In the case of `CCSc1nc(C)c(C)c(=O)[nH]1`, the growth inhibition in test [1] was 14.2%; in test [2], -10.9%; in test [3], 22.4%; in test [4] it was 16%; in test [5] it was 21.8%; in test [6], 12.8%.

For `Cc1ccc(-c2nnc(CCCCCCCCc3nnc(-c4ccc(C)cc4O)n3N)n2N)c(O)c1`, the growth inhibition is 9.2% in test [1]; -21.9% in test [2]; 3.75% in test [3]; 7.5% in test [4]; 1.75% in test [5]; 0.5% in test [6].

The values above are taken from PubChem BioAssay (NCI).
